Arbovirus anti = antivirals against arbovirus infection | AID 1251 | 0.37% of 200,000 active | inhibition, % at 10 µM | arbovirus infection cell-based antiviral screen; in the data active means inhibition above about 30%
PERK inhibitor = blocks human PERK kinase; Q9NZJ5; CHO PERK-DD fusion, SEAP luminescence translation reporter; inhibition, % at 5.6 µM; 0.17% of 220,000 active; AID 1416;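 active means inhibition above the mean inhibition of all tested compounds plus 3 SD, set separately per screening campaign, cut at about 2.9% in these data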;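 further: PERK kinase domain activated by AP20187 dimerizer at 100 nM; 0% = DMSO with dimerizer and 100% = rapamycin at 8.4 µM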
Target sequence (Q9NZJ5 whole entry, looked up, the tested form may be a part): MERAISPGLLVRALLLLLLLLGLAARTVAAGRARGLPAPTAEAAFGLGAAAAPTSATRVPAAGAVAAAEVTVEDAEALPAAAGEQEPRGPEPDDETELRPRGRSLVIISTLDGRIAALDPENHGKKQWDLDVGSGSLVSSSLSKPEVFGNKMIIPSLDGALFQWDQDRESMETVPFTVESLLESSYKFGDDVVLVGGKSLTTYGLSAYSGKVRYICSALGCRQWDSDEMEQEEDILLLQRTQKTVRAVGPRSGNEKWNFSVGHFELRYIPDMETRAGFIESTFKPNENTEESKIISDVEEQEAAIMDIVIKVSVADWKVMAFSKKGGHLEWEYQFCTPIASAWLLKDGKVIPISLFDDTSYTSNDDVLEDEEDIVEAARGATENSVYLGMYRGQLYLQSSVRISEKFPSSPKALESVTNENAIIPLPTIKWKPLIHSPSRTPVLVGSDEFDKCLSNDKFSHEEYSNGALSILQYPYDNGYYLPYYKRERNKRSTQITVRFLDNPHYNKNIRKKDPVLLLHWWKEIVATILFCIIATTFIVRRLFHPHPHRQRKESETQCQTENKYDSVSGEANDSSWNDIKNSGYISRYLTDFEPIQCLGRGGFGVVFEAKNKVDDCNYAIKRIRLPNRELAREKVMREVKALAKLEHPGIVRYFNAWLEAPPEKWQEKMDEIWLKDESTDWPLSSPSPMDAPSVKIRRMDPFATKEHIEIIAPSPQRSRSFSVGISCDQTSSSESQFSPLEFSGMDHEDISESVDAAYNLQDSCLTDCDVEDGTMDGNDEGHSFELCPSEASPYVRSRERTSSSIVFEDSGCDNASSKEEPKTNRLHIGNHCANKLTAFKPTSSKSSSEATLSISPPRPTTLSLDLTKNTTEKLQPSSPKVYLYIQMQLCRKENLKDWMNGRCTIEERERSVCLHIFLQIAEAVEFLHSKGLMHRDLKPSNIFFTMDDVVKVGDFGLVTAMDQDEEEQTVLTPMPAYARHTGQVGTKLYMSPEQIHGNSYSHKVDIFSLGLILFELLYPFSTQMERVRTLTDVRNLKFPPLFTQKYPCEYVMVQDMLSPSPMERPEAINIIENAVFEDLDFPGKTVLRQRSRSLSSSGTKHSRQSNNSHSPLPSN
ROMK primary = human ROMK K+ channel modulation, primary screen. P48048. Tet-inducible ROMK, thallium flux fluorescence; actives lie on both sides. B-score at 10 µM. 2% of 130,000 active;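 active means signal ratio slope over the read window, or its plate-corrected B-score, at least 3 SD from the plate mean, either direction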;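 further: B-score of the F/F0 ratio slope over 7 to 12 s after thallium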
WT yeast gro inh = growth inhibition of WT yeast, mitochondrial fusion screen; mitochondrial fusion phenotypic screen, WT strain; 2.1% of 190,000 active; inhibition, % at 10 µM; in the data active means inhibition above about 58%; tested in S. cerevisiae
ROMK hit retest = human ROMK channel modulation, retest confirmation; 54% of 3,000 active; shares compounds with ROMK primary; ROMK thallium flux, fluorescence ratio; hits give low values; normalized thallium flux (F/F0 slope) at 10 µM;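 active means Flux at 10 µM at least 3 SD below or above vehicle control mean in one or both replicates; inconclusive means no clear call, values can overlap the other calls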
The depositor's hits bear a star; ? = inconclusive; . = not tested or not shown. Only some compounds are listed: those with a hit (about 3.3% of all), similar ones and a draw of the others.

SMILES | Arbovirus anti | PERK inhibitor | ROMK primary | WT yeast gro inh | ROMK hit retest
CCN1C(=O)C(CC(=O)Nc2ccc(F)cc2)N(Cc2ccco2)C1=S (stereo not drawn) | 6.1 | -0.4 | -0.057 | 13.9 | .
Cc1ccc(NC(=O)COc2ccccc2CNC(C)(C)CC(C)(C)C)cc1 | -41.5 | -0.6 | -3.58* | 34.6 | 0.05*
CCOC(=O)c1ccccc1NC(=S)N1CC(C)CC(C)C1 (stereo not drawn) | 1.0 | 1.0 | . | 7.3 | 0.0639*
CCC(=O)c1c[nH]c(C(=O)NCc2ccco2)c1 | 1.2 | 0.5 | . | -0.4 | .
CC(=O)c1ccccc1NC(=O)COC(=O)c1ccccc1NC(=O)c1ccccc1 | -3.9 | 2.0 | 0.411 | -9.2 | .
Clc1cccc(Cl)c1/C=N/Nc1c(Cl)cncc1Cl | . | 0.4 | . | . | .
CCCCOC(=O)Cn1c2ccc(OC)cc2c2nc3ccccc3nc21 | -30.1 | -0.4 | -4.19* | -2.3 | 0.0563*
Cc1cc(/C=N/NC(N)=O)c(C)n1-c1ccc(F)cc1 | 1.0 | 0.5 | 2.89* | -0.8 | ?
COc1ccc(-c2nc(CN3CCN(c4cc(C)nc(C)c4)CC3)c(C)o2)c2ccccc12 | -35.0 | 0.2 | -2.07 | 36.5 | .
CN(C)C(=O)CSc1nnc(-c2ccc(F)cc2)c2ccccc12 | . | -0.8 | . | . | .
COC(=O)c1ccc(-c2sc3nc(N4CCOCC4)c4c(c3c2N)CCCC4)o1 | 1.1 | -1.4 | -4.29* | 62.1* | 0.0582*
O=S(=O)(Nc1cc(Sc2ncn[nH]2)c(O)c2ccccc12)c1ccccc1 | -41.1 | 0.0 | -4.34* | 23.6 | 0.0464*
Cc1cc(C)nc(SCC(=O)N/N=C/c2cc(C)n(-c3ccccc3C)c2C)n1 | 12.8 | 0.4 | 6.64* | -10.3 | 0.117*
Cc1ccc(-n2cccc2/C=C2/C(=N)N3C(=NC2=O)SN=C3S(C)(=O)=O)cc1Cl | 34.3* | 0.3 | . | 16.8 | 0.0754
COc1ccc(N=Cc2nc(-c3ccco3)oc2O)cc1 | -16.0 | 1.2 | 0.588 | -29.1 | .
CCN(CC)C(=O)c1cn(CCC#N)nc1-c1ccc(F)cc1 | 4.7 | 0.7 | 0.833 | 0.4 | .
CCOC(=O)c1[nH]c2ccc(OC)cc2c1NC(=O)NC(C)C | -0.3 | 0.5 | . | -2.0 | .
Nc1nn(-c2ccccc2)c(N)c1N=Nc1ccc2c(c1)OCO2 | -27.1 | 0.1 | 2.74 | -9.3 | .
CCOC(=O)C1=C(C)NC(SC)=NC1c1ccc(OC)cc1 (stereo not drawn) | -8.2 | 0.4 | . | 1.4 | .
c1cc2c3c(cccc3c1)NC1(CCC3(CC1)Nc1cccc4cccc(c14)N3)N2 | . | -0.5 | . | . | 0.0495*
O=C(c1ccccc1SCc1ccccc1)N1CCOCC1 | 3.2 | 1.1 | 0.909 | -2.2 | .
CCOC(=O)C1=C(c2ccccc2)NC(=O)NC1c1ccc(OC)c(OC)c1 (stereo not drawn) | 21.7 | 0.3 | 0.101 | -13.7 | .
Cn1c(=O)c(-c2ccccc2)nn2c3ccccc3nc12 | 12.1 | 0.1 | 0.829 | -14.5 | .
Cc1cc(NC(=O)/C=C/C(=O)N(CC(=O)NC2CCCC2)c2cccc3ccccc23)no1 | 8.5 | 0.3 | -3.99* | -3.9 | 0.0562*
COc1cc2[nH]c(Cl)c([N+](=O)[O-])c2cc1OC | . | 0.7 | . | . | .
SMILES | Arbovirus anti | PERK inhibitor | ROMK primary | WT yeast gro inh | ROMK hit retest
COc1ccc(-c2cnnc(N/N=C/C(C)=C/c3ccccc3)n2)cc1 | 5.7 | -0.1 | . | 22.4 | .
CN(C)S(=O)(=O)c1cccc(COC(=O)c2ccc(Cl)cc2O)c1 | . | 0.2 | . | . | .
CCOC(=O)c1c(CSCc2ccccc2)oc2ccc(O)c(CN(C)C)c12 | . | -1.7 | . | . | 0.0607*
CCOC(=O)C1CCCN(C(=O)COc2ccc(S(=O)(=O)N(CC)c3ccccc3)cc2)C1 (stereo not drawn) | 11.5 | 0.3 | 0.349 | -3.8 | .
OCCSc1nc(-c2cccnc2)nc2ccccc12 | -3.5 | -0.1 | -1.19 | -1.3 | .
CN(C)CCCN(C(=O)c1ccco1)c1nc2ccc(Cl)cc2s1 | -22.2 | -0.6 | -4.09* | 15.7 | ?
CC(=O)c1sc(NC(=O)c2c(F)cccc2F)nc1-c1ccccc1 | 15.5 | 0.3 | -12.4* | 27.1 | 0.0781
COCCn1nnnc1C(c1cc2ccc(C)cc2[nH]c1=O)N(Cc1ccco1)Cc1cccs1 (stereo not drawn) | -22.9 | -1.5 | . | -8.8 | .
CC(=O)c1sc2nsc(SCCN3CCCCC3)c2c1N | . | 0.7 | . | . | 0.0531*
Cc1nc2c(cc1C#N)C(=O)c1ccccc1-2 | 2.4 | 0.8 | 0.988 | 23.3 | .
COc1ccc(C2=NOC(C(=O)NCc3ccccn3)C2)cc1 (stereo not drawn) | -7.0 | 0.2 | . | 3.6 | .
CC1=CC(C)(C)N(C(=O)CNC2CCCC2)c2cc(C)ccc21 | 11.5 | 0.3 | -4.02* | -4.8 | 0.0496*
CN(C)c1ccc(C(=S)NC2CCCCC2)cc1 | -7.7 | -0.2 | -0.0206 | -1.1 | .
CC(C)C(=O)NC(c1cccs1)c1cc([N+](=O)[O-])c2cccnc2c1O (stereo not drawn) | -26.9 | 1.0 | . | 10.4 | .
COc1ccc(CNC(=O)C2CCCN(S(=O)(=O)c3cnc[nH]3)C2)cc1 (stereo not drawn) | 12.8 | 0.2 | . | 4.5 | .
O=C(C1CCN(CC2CC=CCC2)CC1)N(CCc1ccccc1)Cc1ccccc1 (stereo not drawn) | -14.9 | -1.0 | -2.78* | -4.7 | 0.064*
CSc1ccc(/C=C(\NC(=O)c2ccccc2)C(=O)NN)cc1 | . | -0.5 | . | . | 0.0744
O=C(NCc1ccccn1)C1CC(c2ccccc2O)=NO1 (stereo not drawn) | -6.7 | 0.1 | 2.56* | -23.3 | 0.0877
Clc1cncc(Cl)c1N/N=C/c1ccncc1 | -12.1 | 1.1 | 4.1* | -23.5 | 0.117*
COC(Cc1n[nH]c(=S)n1-c1ccccc1)OC | 1.5 | 0.9 | . | 2.9 | 0.0725
COc1cc(NC(=O)COc2ccc(-n3cnnn3)cc2)c(OC)cc1Cl | -2.5 | -0.9 | . | 10.1 | 0.0872
Cc1ccc(C(NC(=O)C(C)C)c2cc([N+](=O)[O-])c3cccnc3c2O)cc1 (stereo not drawn) | -20.0 | 1.9 | 3.28* | -14.6 | 0.0812
COCc1n[nH]c(=S)n1-c1ccccc1 | 1.3 | 0.5 | -0.0371 | 0.4 | .
N/C(=N\N=C\c1ccc(O)cc1)c1nonc1N | -7.5 | 0.7 | -0.0137 | -8.2 | .
CCCCN(Cc1ccccc1)c1ncnc2nc[nH]c12 | 1.1 | 0.7 | . | 74.6 | .
O=C1CC(C(=O)Nc2ccc(O)c(C(=O)O)c2)C(c2ccccc2)O1 (stereo not drawn) | 6.7 | 0.8 | . | -1.0 | .
CC(C)(C)n1ncc2c(=O)n(CC(=O)NCc3ccc(F)cc3)cnc21 | -6.3 | -1.4 | 3.91* | -13.4 | 0.0839
COc1ccc(CNCCNC(=O)c2cccs2)c(OC)c1OC | 3.4 | 0.0 | -0.171 | 2.9 | .
CCc1nc2ccccc2c2nc3ccccc3n12 | -19.6 | -2.0 | 0.148 | 10.7 | .

Screens (PubChem)
